Activity calls are given as the source filed them.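 How the source made its calls: active means peak inhibition above 30% at some tested dose, together with a fitted dose response curve; inactive means no inhibition at all doses, or no curve obtained.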
molecular target: Inward rectifier potassium channel 2 (Mus musculus) (UniProt P35561); experiment: Kir2.1 channel inhibition, specificity check, SAR follow-up, selectivity assay for TASK1 inhibitor project, cell-based, FluxOR thallium flux, HEK293, CRC (AID 652190); conditions: Kir2.1-expressing cells; series mostly up to 30 µM
Sequence (P35561 whole entry, looked up): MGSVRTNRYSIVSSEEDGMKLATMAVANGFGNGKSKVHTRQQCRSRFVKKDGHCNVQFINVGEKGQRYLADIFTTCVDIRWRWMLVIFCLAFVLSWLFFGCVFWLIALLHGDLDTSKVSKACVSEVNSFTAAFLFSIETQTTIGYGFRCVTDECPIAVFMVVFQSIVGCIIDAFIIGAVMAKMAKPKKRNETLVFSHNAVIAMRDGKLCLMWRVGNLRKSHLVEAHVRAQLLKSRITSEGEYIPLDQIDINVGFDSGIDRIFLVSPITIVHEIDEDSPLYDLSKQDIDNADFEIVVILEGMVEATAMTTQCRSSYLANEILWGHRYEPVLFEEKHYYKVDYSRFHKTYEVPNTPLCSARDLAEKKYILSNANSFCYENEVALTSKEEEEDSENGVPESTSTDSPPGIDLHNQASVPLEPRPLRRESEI

outcome, inactive:
CC(C)Oc1ccccc1C(=O)Nc1cccc(NC(=O)c2ccccc2OC(F)(F)F)c1
CCCC(=O)C1CCN(c2ncnc3c2CN(C(=O)c2ccc(-c4ccccc4)cc2)CC3)CC1
Cc1cccc(C(=O)Nc2cccc(NC(=O)c3cccc(F)c3)c2)c1
COc1ccc(F)cc1C(=O)Nc1cccc(NC(=O)c2cccc(C)c2)c1
COc1ccccc1C(=O)Nc1cc(NC(=O)c2ccccc2C(C)C)ccc1F
COc1ccc(CC(=O)NCc2ccccc2-c2ccccc2C(=O)NCc2ccc(F)cc2F)cc1
CC(C)c1ccccc1C(=O)Nc1cccc(NC(=O)c2ccccc2OC(F)(F)F)c1
COc1ccccc1C(=O)Nc1cccc(NC(=O)c2cccc3ccccc23)c1
COc1c(F)cccc1C(=O)Nc1cccc(NC(=O)c2cccc(C)c2)c1
COc1ccccc1C(=O)Nc1cc(NC(=O)c2cccc(C)c2)ccc1F
COc1cnccc1C(=O)Nc1cccc(NC(=O)c2cccc(C)c2)c1
